Inconclusive results are not listed. A number with no mark means an inactive call. Activity calls are given as the source filed them. The call rests on the fitted dose curve; in most records, active means well fitted inhibition curve with a large enough effect; inconclusive means small, poorly fitted or top-dose-only effect; inactive means flat fitted curve, though single readings scatter.
Experiment: BET inhibitor-based combinations targeting novel dependencies in MECOM-rearranged (r) AML: AML-194 cell line (AID 2202237; further: nearly all actives have a fitted effect of over 40% in size;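 on viability (% of control): plate controls were vehicle wells for no effect and wells without cells for full effect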)
Settings: AML-194 (MECOM-r AML) viability, CellTiter-Glo, 48 h; series mostly up to 46 µM; viability (% of control): at the top concentration
Outline: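 AML cell lines seeded at 500 cells/well, treated with 11-point dose curves for 48 h. Viability by CellTiter-Glo luminescence, normalised to DMSO and empty wells; activity expressed as AUC and per-cell-line Z-transformed AUC.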
For `O=C1C(c2c(O)[nH]c3ccccc23)=Nc2ccccc21`, the “viability (% of control)” value was 114%. For `CC(C)Nc1cc(-c2c[nH]c(C(=O)N[C@H](CO)c3cccc(Cl)c3)c2)c(Cl)cn1`, the Potency was 8.33 µM (active). For `CCOc1ccc(Nc2nc(-c3c(C)nc4ccccn34)cs2)cc1`, the Potency was 0.332 µM (active). In the case of `O=C(CCCCCCNC(=O)c1cnc(N(c2ccccc2)c2ccccc2)nc1)NO`, the Potency is reported as 9.34 µM (active). With `CN(C)c1cccc(-c2c3c(=O)n(-c4ccccc4Cl)[nH]c3cc(=O)n2C)c1` the “viability (% of control)” value was 102%. In the case of `CC1(COc2ccc3c(c2)ncn3-c2ccc3cccc(N4CCC(N)CC4)c3n2)COC1`, the Potency is reported as 2.35 µM (active).
Potency means the concentration at half of the fitted maximal effect.
